“And” between values parts separate entries of the source, which are not always exact repeats. Equal values may be shown once. Screen size: about 5,500 compounds; about 2,000 (36%) were called active. Inconclusive results (about 18%) are left out. Cut-off read from the data, not from the text of the source: active = normalized growth mostly below about 0.91 (no sharp cut-off); inconclusive = no clear call, values can overlap the other calls; inactive = mostly above about 0.92. The list shows a part of the results.
Assay: chemical genetic growth profiling, strain panel (AID 1159580);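 note: tested at 20 µM; growth read once vehicle control cultures reached saturation at 30 °C; 1 = growth at the plate median or of vehicle wells; lower values mean less growth of the strain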
Details: S. cerevisiae deletion strains, growth OD

Measured: normalized growth

Cc1cc(C2CCCCC2)n(O)c(=O)c1
active: locus YAL013W, strain DEP1, active compounds read low 0.0568 | locus YAL021C, strain ccr4, active compounds read low 0.0678 | locus YAL026C, strain drs2, active compounds read low 0.0676 | locus YAL030W, strain snc1, active compounds read low 0.0625 | locus YBL061C, strain skt5, active compounds read low 0.0672 | locus YBR009C, strain hhf1, active compounds read low 0.0705 | locus YBR021W, strain FUR4, active compounds read low 0.0983 | locus YBR023C, strain chs3, active compounds read low 0.0704 | locus YBR171W, strain sec66, active compounds read low 0.0805 | locus YBR229C, strain ROT2, active compounds read low 0.0502 | locus YBR231C, strain swc5, active compounds read low 0.0693 | locus YBR279W, strain paf1, active compounds read low 0.0649 | locus YCL011C, strain gbp2, active compounds read low 0.0616 | locus YCL016C, strain dcc1, active compounds read low 0.0719 | locus YCL029C, strain bik1, active compounds read low 0.0632 | locus YCL061C, strain MRC1, active compounds read low 0.0677 | locus YCL069W, strain vba3, active compounds read low 0.0654 | locus YCR088W, strain abp1, active compounds read low 0.0632 | locus YDL005C, strain med2, active compounds read low 0.0889 | locus YDL035C, strain GPR1, active compounds read low 0.0542 | locus YDL040C, strain nat1, active compounds read low 0.0679 | locus YDL074C, strain BRE1, active compounds read low 0.0802 | locus YDL101C, strain DUN1, active compounds read low 0.0596 | locus YDL134C, strain PPH21, active compounds read low 0.0521 | locus YDL185W, strain tfp1, active compounds read low 0.058 | locus YDL192W, strain arf1, active compounds read low 0.0653 | locus YDR001C, strain nth1, active compounds read low 0.0631 | locus YDR069C, strain doa4, active compounds read low 0.0665 | locus YDR101C, strain arx1, active compounds read low 0.06 | locus YDR137W, strain rgp1, active compounds read low 0.0918 | locus YDR159W, strain sac3, active compounds read low 0.0928 | locus YDR162C, strain NBP2, active compounds read low 0.0474 | locus YDR195W, strain ref2 0.135 | locus YDR297W, strain sur2, active compounds read low 0.0662 | locus YDR318W, strain mcm21, active compounds read low 0.0655 | locus YDR334W, strain swr1, active compounds read low 0.0673 | locus YDR335W, strain msn5, active compounds read low 0.0634 | locus YDR388W, active compounds read low 0.0556 | locus YDR392W, strain spt3, active compounds read low 0.101 | locus YDR502C, strain sam2, active compounds read low 0.0664 | locus YEL003W, strain gim4, active compounds read low 0.0625 | locus YEL037C, strain rad23, active compounds read low 0.0622 | locus YEL061C, strain CIN8 (second series), active compounds read low 0.0671 | locus YEL061C, strain CIN8, active compounds read low 0.0514 | locus YER015W, strain faa2, active compounds read low 0.0656 | locus YER016W, strain bim1, active compounds read low 0.0682 | locus YER110C, active compounds read low 0.0812 | locus YER111C, strain swi4, active compounds read low 0.0758 | locus YER155C, strain BEM2 (second series), active compounds read low 0.0947 | locus YER155C, strain BEM2, active compounds read low 0.0718 | locus YER167W, strain BCK2, active compounds read low 0.0519 | locus YFR010W, strain ubp6, active compounds read low 0.0703 | locus YGL078C, strain dbp3, active compounds read low 0.0608 | locus YGL086W, strain mad1, active compounds read low 0.0597 | locus YGL167C, strain pmr1, active compounds read low 0.0798 | locus YGL173C, strain kem1, active compounds read low 0.0716 | locus YGL227W, strain vid30, active compounds read low 0.0707 | locus YGL240W, strain doc1, active compounds read low 0.0866 | locus YGL248W, strain PDE1, active compounds read low 0.0515 | locus YGL253W, strain hxk2, active compounds read low 0.058 | locus YGR078C, strain PAC10, active compounds read low 0.0546 | locus YGR135W, strain pre9, active compounds read low 0.065 | locus YGR252W, strain gcn5, active compounds read low 0.175 | locus YHR013C, strain ard1, active compounds read low 0.11 | locus YHR027C, strain rpn1, active compounds read low 0.0647 | locus YHR030C, strain SLT2, active compounds read low 0.0526 and 0.0937 | locus YHR079C, strain IRE1 (second series), active compounds read low 0.0583 | locus YHR079C, strain IRE1, active compounds read low 0.109 | locus YHR094C, strain hxt1, active compounds read low 0.0632 | locus YHR129C, strain ARP1, active compounds read low 0.0642 | locus YHR142W, strain chs7, active compounds read low 0.0791 | locus YHR200W, strain rpn10, active compounds read low 0.0659 | locus YIL066C, strain RNR3, active compounds read low 0.0522 | locus YIL073C, strain SPO22, active compounds read low 0.112 | locus YIL125W, strain kgd1, active compounds read low 0.0598 | locus YIR030C, strain dcg1, active compounds read low 0.0627 | locus YJL092W, strain hpr5, active compounds read low 0.063 | locus YJL095W, strain BCK1 (second series), active compounds read low 0.0609 | locus YJL095W, strain BCK1, active compounds read low 0.063 and 0.0938 | locus YJL115W, strain asf1, active compounds read low 0.0778 | locus YJL129C, strain trk1, active compounds read low 0.0912 | locus YJL134W, strain LCB3, active compounds read low 0.0539 | locus YJL154C, strain vps35, active compounds read low 0.0631 | locus YJL164C, strain tpk1, active compounds read low 0.0734 | locus YJL166W, strain qcr8, active compounds read low 0.0662 | locus YJL168C, strain set2, active compounds read low 0.0634 | locus YJL187C, strain SWE1 (second series), active compounds read low 0.053 | locus YJL187C, strain SWE1, active compounds read low 0.0672 | locus YJR043C, strain POL32, active compounds read low 0.068 | locus YJR066W, strain TOR1, active compounds read low 0.00216 | locus YJR075W, strain HOC1, active compounds read low 0.0627 | locus YKL009W, strain mrt4, active compounds read low 0.0702 | locus YKL068W, active compounds read low 0.0617 | locus YKL085W, strain MDH1 (second series), active compounds read low 0.0539 | locus YKL085W, strain MDH1, active compounds read low 0.0539 | locus YKL160W, strain elf1, active compounds read low 0.0716 | locus YKL190W, strain CNB1, active compounds read low 0.0484 | locus YKR001C, strain vps1, active compounds read low 0.0653 | locus YKR026C, strain gcn3, active compounds read low 0.0732 | locus YKR091W, strain srl3, active compounds read low 0.069 | locus YLL001W, strain dnm1, active compounds read low 0.0664 | locus YLL026W, active compounds read low 0.0595 | locus YLL041C, strain sdh2, active compounds read low 0.0627 | locus YLR027C, strain aat2, active compounds read low 0.0603 | locus YLR039C, strain RIC1, active compounds read low 0.0987 | locus YLR058C, strain SHM2, active compounds read low 0.0519 | locus YLR102C, strain apc9, active compounds read low 0.0656 | locus YLR113W, strain HOG1, active compounds read low 0.121 | locus YLR221C, strain rsa3, active compounds read low 0.0659 | locus YLR258W, strain gsy2, active compounds read low 0.0669 | locus YLR262C, strain YPT6 (second series), active compounds read low 0.0856 | locus YLR262C, strain YPT6, active compounds read low 0.115 | locus YLR268W, strain sec22, active compounds read low 0.0687 | locus YLR320W, strain mms22, active compounds read low 0.0895 | locus YLR330W, strain CHS5, active compounds read low 0.0525 | locus YLR342W, strain FKS1 (second series), active compounds read low 0.0737 | locus YLR342W, strain FKS1, active compounds read low 0.0735 | locus YLR357W, strain rsc2, active compounds read low 0.133 | locus YLR370C, strain arc18, active compounds read low 0.0637 | locus YLR371W, strain rom2, active compounds read low 0.0664 | locus YLR384C, strain iki3, active compounds read low 0.0637 | locus YLR418C, strain cdc73, active compounds read low 0.0958 | locus YML016C, strain PPZ1, active compounds read low 0.0483 | locus YML032C, strain rad52, active compounds read low 0.0723 | locus YML120C, strain ndi1, active compounds read low 0.0605 | locus YML124C, strain tub3, active compounds read low 0.0619 | locus YMR058W, strain fet3, active compounds read low 0.0627 | locus YMR078C, strain ctf18, active compounds read low 0.0787 | locus YMR125W, strain sto1, active compounds read low 0.0836 | locus YMR129W, active compounds read low 0.0601 | locus YMR205C, strain PFK2, active compounds read low 0.0903 | locus YMR223W, strain ubp8, active compounds read low 0.0675 | locus YMR231W, strain pep5, active compounds read low 0.0767 | locus YMR307W, strain GAS1, active compounds read low 0.146 | locus YNL067W, strain RPL9B, active compounds read low 0.0522 | locus YNL071W, strain lat1, active compounds read low 0.0645 | locus YNL183C, strain NPR1, active compounds read low 0.0014 | locus YNL209W, strain ssb2, active compounds read low 0.0627 | locus YNL233W, strain BNI4, active compounds read low 0.0583 | locus YNL248C, strain rpa49, active compounds read low 0.0814 | locus YNL250W, strain rad50, active compounds read low 0.0854 | locus YNL271C, strain bni1, active compounds read low 0.0657 | locus YNL298W, strain CLA4, active compounds read low 0.0613 | locus YNL307C, strain MCK1, active compounds read low 0.0688 | locus YNL322C, strain KRE1 (second series), active compounds read low 0.0705 | locus YNR049C, strain mso1, active compounds read low 0.0644 | locus YNR052C, strain pop2, active compounds read low 0.0622 | locus YOL147C, strain pex11, active compounds read low 0.0601 | locus YOR001W, strain rrp6, active compounds read low 0.0736 | locus YOR061W, strain CKA2, active compounds read low 0.0512 | locus YOR069W, strain VPS5, active compounds read low 0.0495 | locus YOR070C, strain gyp1, active compounds read low 0.0684 | locus YOR080W, strain dia2, active compounds read low 0.0706 | locus YOR083W, strain WHI5, active compounds read low 0.0687 | locus YOR106W, strain vam3, active compounds read low 0.065 | locus YOR136W, strain idh2, active compounds read low 0.0767 | locus YOR144C, strain elg1, active compounds read low 0.062 | locus YOR184W, strain ser1, active compounds read low 0.0708 | locus YOR231W, strain MKK1, active compounds read low 0.0947 | locus YOR265W, strain rbl2, active compounds read low 0.066 | locus YOR270C, strain vph1, active compounds read low 0.0971 | locus YOR290C, strain snf2, active compounds read low 0.0737 | locus YOR316C, strain cot1, active compounds read low 0.0627 | locus YPL051W, strain arl3, active compounds read low 0.0688 | locus YPL078C, strain atp4, active compounds read low 0.0715 | locus YPL106C, strain sse1, active compounds read low 0.116 | locus YPL240C, strain hsp82, active compounds read low 0.0653 | locus YPL256C, strain CLN2, active compounds read low 0.116 | locus YPR119W, strain clb2, active compounds read low 0.0705 | locus YPR141C, strain kar3, active compounds read low 0.0696 | locus YPR163C, strain tif3, active compounds read low 0.0728 | locus YPR167C, strain met16, active compounds read low 0.0671 | strain wtn01, active compounds read low 0.0665
